Bioassay records: PubChem BioAssay, National Center for Advancing Translational Sciences (NCATS)
Hits are enriched below; roughly 8.8% of the tested compounds scored in any of these assays.
HTT cytoprotect – cytoprotection in Huntington HTT-Q103 PC12 cell model; PC12 HTT-Q103 induced, cytoprotection, ATP luminescence, 40 h; Potency, µM (titrated, usually from 56.4 µM), inactives show cytoprotection (ATP increase), usual class: activators; 0.14% of 230,000 active; AID 1471; also: % of control where 0% means no effect; nearly all actives have a fitted effect of over 45% in size
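Quantitative HTS on tebufenozide-induced (100 nM) PC12 cells expressing HTTQ103 exon 1–GFP; compounds tested as a concentration series; survival measured via cellular ATP.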
HPGD inh – HPGD (human) dehydrogenase inhibition; purified HPGD, NADH fluorescence kinetic, PGE2 substrate; Potency, µM, without a hit: top-dose activity change, negative = inhibition, most hits filed as inhibitors; 4.3% of 150,000 active; AID 894; P15428; active = well fitted inhibition curve with a large enough effect, not every such curve was filed as active; inconclusive = small, poorly fitted or top-dose-only effect, or another doubt; inactive = no such curve, though single readings can be large or run the other way; also: % is scaled to controls: 0 for no effect and ±100 for the full control effect
Target sequence (P15428 whole entry, looked up): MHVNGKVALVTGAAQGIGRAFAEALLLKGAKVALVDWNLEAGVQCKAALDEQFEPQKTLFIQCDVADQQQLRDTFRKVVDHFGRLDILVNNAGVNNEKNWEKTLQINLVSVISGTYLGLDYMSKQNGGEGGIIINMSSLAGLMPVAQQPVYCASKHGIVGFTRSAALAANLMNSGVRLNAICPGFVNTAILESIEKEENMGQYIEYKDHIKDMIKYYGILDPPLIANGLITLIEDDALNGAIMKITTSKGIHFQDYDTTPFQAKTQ
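20 nM HPGD preincubated 15 min at room temperature with compound in 50 mM Tris-HCl pH 8, 0.01% Tween 20. Started with 1 mM NAD+ and 30 uM prostaglandin E2; NADH fluorescence (360/450 nm) read 5 times over 30-s intervals, last minus first.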
ALDH1A1 inh – ALDH1A1 (human) enzyme inhibition. P00352. Purified ALDH1A1, NADH fluorescence, propionaldehyde substrate. Potency, µM (titrated, usually from 75.3 µM), without a hit: at the highest dose activity, negative = inhibition, hits mostly inhibitors. 7.3% of 220,000 active. AID 1030; active = well fitted inhibition curve with a large enough effect, not every such curve was filed as active; inconclusive = small, poorly fitted or top-dose-only effect, or another doubt; inactive = no such curve, though single readings can be large or run the other way;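 also: plate controls were no enzyme wells and a reference inhibitor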
Target sequence (P00352 whole entry, looked up): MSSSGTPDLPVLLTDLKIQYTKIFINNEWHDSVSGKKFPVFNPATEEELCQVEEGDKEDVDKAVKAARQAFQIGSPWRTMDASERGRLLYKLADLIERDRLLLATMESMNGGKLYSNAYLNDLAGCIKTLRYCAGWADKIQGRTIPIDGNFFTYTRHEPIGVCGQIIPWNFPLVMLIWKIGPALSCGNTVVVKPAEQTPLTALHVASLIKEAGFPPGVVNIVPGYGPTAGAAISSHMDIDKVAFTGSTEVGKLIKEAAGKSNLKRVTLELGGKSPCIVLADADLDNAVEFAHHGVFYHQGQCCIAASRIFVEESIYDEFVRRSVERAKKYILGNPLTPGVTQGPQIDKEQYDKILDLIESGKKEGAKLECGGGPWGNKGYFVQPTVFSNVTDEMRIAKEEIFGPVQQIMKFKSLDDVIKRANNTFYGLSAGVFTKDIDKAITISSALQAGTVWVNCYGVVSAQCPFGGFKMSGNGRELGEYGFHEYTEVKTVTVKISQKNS
HttQ103 aggreg – mutant huntingtin aggregation inhibition; 1.1% of 220,000 active; Potency, µM (top dose mostly 46.1 µM), inactives show at the highest dose activity change, negative = inhibition, hits mostly inhibitors; PC12 HttQ103-GFP aggregates, Acumen cytometry, 40 h; also: % is scaled to controls: 0 for no effect and ±100 for the full control effect; nearly all actives have a fitted effect of over 60% in size
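Read-out: GFP aggregate count by laser scanning cytometer (488 nm excitation, 500-530 nm emission, 1–25 µm objects >6 SD above background). Cells: PC12, inducible HTTex1-Q103-GFP, 100 nM tebufenozide; compounds titrated.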
Lamin A splicing – changes lamin A minigene splicing in HeLa cells; HeLa LMNA splicing GFP/RFP minigene ratio, 48 h; Potency, µM (highest dose often 46.1 µM), without a hit: at the top dose ratio change, negative = inhibition, actives largely listed as inhibitors; 0.01% of 200,000 active; active = well fitted inhibition curve with a large enough effect in the signal ratio, with a control signal flat, not every such curve was filed as active; inconclusive = small, poorly fitted or top-dose-only effect, or effect the other way, or a change in a side signal; the % refers to the signal ratio; also: % is scaled to controls: 0 for no effect and ±100 for the full control effect
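Read-out is the ratio of GFP to DsRed2 object intensity, acquired by 488 nm laser-scanning cytometry on HeLa lamin A-EGFP minigene reporter cells. Compound incubation 48 hrs at 37 °C in Opti-MEM with 2% FBS; DMSO 0.5% final.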
Numbers without * were called inactive; ? = inconclusive; . = no result given; [ ] = dose if it differs, or a comment. Unless noted, calls follow the shape of the dose curve; as a rule, active = well fitted curve in the direction sought with a large enough effect; inconclusive = small, poorly fitted or top-dose-only effect, or another doubt; inactive = no such curve, though single readings can be large; an effect the other way counts as inactive or inconclusive. Potency is read from the fitted curve at half-maximal effect.

SMILES | HTT cytoprotect | HPGD inh | ALDH1A1 inh | HttQ103 aggreg | Lamin A splicing
N#C/C(=C\c1cn[nH]c1-c1ccc(Cl)cc1)C(=O)NC1CC1 | . | -6% | 2% | -5% | ?
NNC(=O)c1ccc(COc2ccc3c(c2)CCC3)cc1 | -3%[10 µM] | -17% | 7.9µM* | -31% | -10%
CC(=O)Nc1cc(-c2nn(C)c(=O)c3ccccc23)ccc1N1CCOCC1 | -11% | -15% | ? | 31% | -12%
CC(Oc1ccc(F)cc1)C(=O)NN (configuration not stated) | . | -10% | 5µM* | 15% | -8%
CCOC(=O)c1ccc(NS(=O)(=O)CC)cc1 | -17% | 14µM* | 5% | -6% | -12%
Cc1ccc(C(=O)CSc2n[nH]c(-c3ccco3)n2)cc1C | 13% | 5µM* | ? | -10% | 1%
Cc1cc(N)n(-c2ncnc3scc(-c4ccc(Cl)cc4)c23)n1 | 8%[10 µM] | -8% | ? | -18% | -17%
COc1ccc(-c2[nH]c3c(c2-c2c(-n4cccc4)n(C)c(=O)[nH]c2=O)c(=O)[nH]c(=O)n3C)cc1F | . | . | . | . | 5%[46 µM]
O=c1oc2cc(Br)ccc2n1CSC1=NCCS1 | 10% | 22µM* | ? | ? | ?
COc1ccc(-c2cn3c(n2)sc2cc(C(=O)Nc4ccc(C)c(Cl)c4)ccc23)cc1 | . | . | . | . | -6%[46 µM]
Cc1nn(C(=O)c2ccco2)c(C)c1Sc1ccc(Cl)cc1 | -33%[10 µM] | -11% | ? | 10% | -6%
N#C/C(=C/c1ccc(N2CCCCCC2)o1)c1ccc(Cl)cc1 | 36% | ? | 7.9µM* | -31% | ?
O=C(NC(=S)Nc1nc2c(s1)CSc1ccccc1-2)c1ccccc1 | -73% | 20µM* | ? | ? | -21%
Cc1ccc(S(=O)(=O)c2cnc(-c3ccccc3)nc2N2CCCCC2)cc1 | 4% | . | 13µM* | -5%[9.22 µM] | .
N#CCC(=N)N1CCN(c2ccccc2Cl)CC1 | 9%[10 µM] | -4% | 13% | 16% | -4%
CCOc1ccc(CNC(=O)CCC(=O)N2CC3CCCN3c3ccccc32)cc1 (configuration not stated) | . | . | . | . | -10%[46 µM]
O=C1N/C(=N\N=C\c2cccs2)SC1Cc1ccc(Cl)cc1Cl (configuration not stated) | -1%[10 µM] | -8% | 4% | -9% | ?
CC1CCCC(C)N1C(=O)CSc1nnc(COc2ccccc2)n1-c1ccccc1 (configuration not stated) | 8% | -17% | -11% | -24%[9.22 µM] | 1%
O=S(=O)(Nc1cccc(S(=O)(=O)N2CCCCCC2)c1)c1ccccc1 | 6%[10 µM] | . | 2µM* | 10%[9.22 µM] | .
COc1cccc(NC(=O)CSc2nc3c([nH]c4ccccc43)c(=O)n2-c2ccccc2)c1 | . | . | . | . | 17%[46 µM]
Cc1ccc(/C(O)=C2/C(=O)C(=O)OC2c2ccc(Cl)cc2)cc1 (configuration not stated) | 16% | -7% | ? | 9% | -3%
CCc1ccccc1NC(=O)N1CC(C)Sc2ccccc21 (configuration not stated) | . | . | . | . | -7%[46 µM]
O=C(c1ccco1)N1CCN(c2ncnc3c2nnn3Cc2ccccc2Cl)CC1 | 12%[10 µM] | 35µM* | ? | -16% | ?
CCN1CCC(=NNC(=O)CC23CC4CC(CC(C4)C2)C3)CC1 | -24% | -13% | 1.8µM* | 6% | 8%
Clc1cccc(Nc2ncnc3ccc(Br)cc23)c1 | -52% | -25% | -8% | 11µM* | -13%
SMILES | HTT cytoprotect | HPGD inh | ALDH1A1 inh | HttQ103 aggreg | Lamin A splicing
CCOC(=O)N1CCC2(CC1)C(C#N)=C(N)Oc1c2c(C)nn1-c1cccc(Cl)c1 | -12%[0.074 µM] | -11% | 13µM* | ? | -17%
N/C(=N\OC(=O)c1ccco1)c1ccc(Br)cc1 | -8% | -11% | 3.2µM* | 4% | ?
Cc1cc([C@](C)(N)C(=O)O)ccc1P(=O)(O)O | -15% | -5% | -3% | . | .
COc1ccc(-n2c(SCc3ccc([N+](=O)[O-])cc3)nnc2-c2ccccc2)cc1 | -5%[10 µM] | ? | 10% | 5% | ?
CC(=O)c1cccc(NC(=O)COC(=O)c2cccs2)c1 | -3% | . | 14µM* | -9% | ?
O=C(ONC1=NCCCCC1)c1c(F)cccc1F | 0.79µM* | 1% | -6% | -6% | ?
O=C(CCl)Nc1cc2[nH]c(=O)[nH]c2cc1Br | -140% | . | 2µM* | ? | ?
CC(C)Oc1ccc(CNC(=O)c2ccc3c(c2)nc2n3CCOC2)cc1 | . | . | . | . | 2%[46 µM]
CCN(CCCNC(=O)Cn1ncc2c(=O)oc3ccccc3c21)c1cccc(C)c1 | -10% | -19% | -15% | -19% | 8%
COc1cccc(Cn2c(=O)c(-c3ccc(Cl)cc3)nc3cnc(N4CCOCC4)nc32)c1 | 4% | . | ? | . | 2%
CCNC(=O)c1cnc2c(-c3ccccc3)c(C)nn2c1C | . | . | . | . | -3%[46 µM]
CCC(C)NC(C(=O)Nc1ccc(Cl)c([N+](=O)[O-])c1)c1ccccc1 (configuration not stated) | 13%[1.9 µM] | 1% | ? | 7% | -6%
COc1ccc(CN2C(=O)C(O)(CC(=O)c3c(C)n[nH]c3C)c3ccccc32)cc1OC (configuration not stated) | 0% | -4% | 3.5µM* | 8% | -4%
COc1cccc(CC(=O)N2CCc3nc(-c4ccc(OC)cc4C)c4c(c3C2)CO[C@@H](c2ccccc2)C4)c1 | 5%[10 µM] | -11% | 4µM* | . | ?
CSc1ccccc1NC(=O)COc1ccccc1Cl | -13% | 25µM* | -12% | 5% | 11%
COCCNS(=O)(=O)c1ccc(OCC(=O)OC)c(Cl)c1 | -31%[0.074 µM] | -10% | -4% | 3.2µM* | -12%
O=C(NCc1ccccc1)c1cnc2sc(N3CCCC3)nn2c1=O | . | . | . | . | -8%[46 µM]
O=C(CCCCCn1c(SCc2ccncc2)nc2ccccc2c1=O)NCc1ccco1 | 19%[10 µM] | 18µM* | 25µM* | 17% | -18%
CN(Cc1cnn(C)c1)C(=O)c1cc2ccccc2oc1=O | 12%[10 µM] | -22% | 0% | 1% | -17%
CS(=O)(=O)NCCSc1nnnn1-c1ccccc1 | -8%[0.074 µM] | 0% | -26% | 2% | -5%
c1cn(-c2ncnc3ccc(-c4ccoc4)cc23)cn1 | 2.5µM* | . | ? | . | ?
FC(F)(F)c1ccc(C2Nc3cccc4cccc(c34)N2)cc1 | ? | . | ? | 2% | -2%[46 µM]
COc1cccc(S(=O)(=O)Nc2cccc(C(=O)N3CCCCCC3)c2)c1 | . | -14% | 14µM* | 4% | ?
O=C(NC1CCCc2ccccc21)C1CCN(S(=O)(=O)N2CCCCCC2)CC1 (configuration not stated) | -28%[0.074 µM] | -6% | 4.5µM* | -21% | 11%
O=C(c1csc2c1CCCCC2)N1CCN(c2ncccn2)CC1 | -2% | -12% | 20µM* | 1% | 1%
SMILES | HTT cytoprotect | HPGD inh | ALDH1A1 inh | HttQ103 aggreg | Lamin A splicing
Cc1nn(C(=O)c2cccnc2)c(C)c1Sc1ccc(Br)cc1 | 4% | 14µM* | -5% | -3% | 11%
CCOC(=O)/C(C#N)=N/Nc1ccc(S(=O)(=O)N2CCc3ccccc32)cc1 | . | -2% | -13% | -10% | ?
Cc1cccc(NC(=O)CSc2nnc([C@@H]3CCCN3C(=O)OC(C)(C)C)o2)c1C | -29% | -8% | 3.5µM* | 13% | ?
CCn1c(SCC(=O)N/N=C(\C)c2ccco2)nnc1-c1ccccc1 | . | . | 11µM* | . | ?
CC(=O)C(C(C)=O)c1c(Cl)c(O)c(O)c2c(C(=O)c3ccccc3)coc12 | -22% | 3.2µM* | 7% | ? | ?
COCCNc1ccnc(-c2ccccc2C(F)(F)F)n1 | -21% | . | 12% | . | 6%
O=C(CSc1nc2ccccc2nc1Cc1ccc(Cl)cc1)N1CCc2ccccc21 | . | . | . | . | -4%[46 µM]
CSc1nc(N)c2ncn([C@@H]3O[C@H](COP(=O)(O)OP(=O)(O)OP(=O)(O)O)[C@H](O)[C@H]3O)c2n1 | . | -16% | 8% | . | ?
